This is an account of results in the supplement of paper PMC6555819.

Holding throughout (assay): PBM binding z-score (relative to random genomic background probes); higher = stronger binding; sequences stand for … in GC…GCGATTGACAGCGTAGAATGAAGG
In assay [1] the test system is FXR:RXRa (NR concentration 270 nM, RXRa partner concentration 90 nM). In short, it runs like this: (§1)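 Scanned fluorescence from custom Agilent 4×180K protein-binding microarrays was regression-normalized. Binding z-scores use random background probes as reference. Ligand-free nuclear receptor dimers were incubated on the arrays for 1 h and detected with antibodies against each partner (one per run).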

The test system of assay [2] is LXRa:RXRa (NR concentration 270 nM, RXRa partner concentration 90 nM). The method in brief: as §1
The test system of assay [3] is LXRa homodimer (NR concentration 270 nM). In short, it runs like this: as §1
In assay [4] the test system is LXRb:RXRa (NR concentration 270 nM, RXRa partner concentration 90 nM). The method in brief: as §1
Assay [5] deals with LXRb homodimer (NR concentration 270 nM). The method in brief: as §1
For assay [6], the system named is PPARa:RXRa (NR concentration 270 nM, RXRa partner concentration 90 nM). The method in brief:
as §1

Assay [7] deals with PPARg:RXRa (NR concentration 180 nM, RXRa partner concentration 90 nM). In short, it runs like this: as §1
Assay [8] concerns PPARg:RXRa 270nM:90nM, anti-RXR (NR concentration 270 nM, RXRa partner concentration 90 nM). In short, it runs like this:
as §1

Assay [9] relates to PPARg:RXRa 30nM:10nM, anti-RXR (NR concentration 30 nM, RXRa partner concentration 10 nM). In short, it runs like this: as §1
Assay [10] deals with PPARg:RXRa 90nM:30nM, anti-RXR (NR concentration 90 nM, RXRa partner concentration 30 nM). The method in brief: as §1

In the case of TCTCGGAGGACACGAAAGGTCACAGCTCGACATC, the PBM binding z-score in assay [1] worked out at 4.58; in assay [2] it was 5.46; in assay [3], 4.91; in assay [4], 4.7; in assay [5], 0.595; in [6] it was 4.62. In addition, the PBM binding z-score in assay [7] turned out to be 2.83; in assay [8], 4.15; in assay [9] it was 3.13; in [10] it was 3.77.

CAAGACAGGTGAAAGGTAACTCAGTCTGGTACGC: the PBM binding z-score was 1.04 in [1]; 1.14 in assay [2]; -0.209 in assay [3]; 0.929 in assay [4]; 0.289 in assay [5]; 3.73 in assay [6]. Moreover, the PBM binding z-score in assay [7] stood at 5.4; in assay [8] it was 5.94; in assay [9], 4.14; in assay [10] it was 6.08.

As to CCTCACGGGTCACGAGGTTATAGCACGACGAGCG, the PBM binding z-score was 6.54 in assay [1]; 4.19 in assay [2]; 0.232 in [3]; 3.64 in assay [4]; -0.109 in assay [5]; 5.59 in [6]. Further, the PBM binding z-score in [7] is 6.23; in [8] it was 5.68; in assay [9], 2.34; in assay [10], 4.25.

Turning to TCATATAGGTAAAGGTGGAAGTCGAACGATATGA, the PBM binding z-score in assay [1] was found to be 0.695; in assay [2] it was 0.507; in [3], 0.313; in [4], 0.415; in assay [5], 0.0945; in assay [6] it was 1.93. Moreover, the PBM binding z-score in assay [7] came to 2.54; in [8], 3.54; in assay [9], 4.18; in assay [10], 3.93.

Consider AATACAGGGTCTTCGTAGGCCAGAGTACGCACAG, for which the PBM binding z-score is -0.0491 in [1]; 0.0766 in assay [2]; -0.419 in [3]; -0.205 in assay [4]; -0.311 in assay [5]; 0.156 in assay [6]. Further, the PBM binding z-score in assay [7] stood at 0.75; in assay [8] it was 0.174; in assay [9], 0.334; in assay [10], 0.137.

As for CCTGTTAGTTGACCATAAGGGCAACCGAAGCTCG, the PBM binding z-score in [1] came to 0.874; in [2] it was 0.297; in [3] it was 0.378; in assay [4] it was 0.396; in [5], 0.499; in assay [6] it was 0.707. Moreover, the PBM binding z-score in assay [7] turned out to be 0.162; in assay [8], 0.397; in assay [9] it was 0.0716; in assay [10] it was 0.159.

On to GCAGACAGGTGAAACTCAGGTAACTCAGGGTGGC, for which the PBM binding z-score in assay [1] is 0.432; in [2], 0.209; in [3], -0.137; in assay [4], -0.208; in [5], -0.746; in assay [6], 1.13. Also, the PBM binding z-score in assay [7] was 0.585; in assay [8] it was 0.196; in [9] it was -0.602; in assay [10] it was -0.156.

On to TGAATGAGGTTAAAGATCACGGAACGTGGCGTCG, for which the PBM binding z-score in [1] was 3.68; in [2] it was 2.87; in [3], -0.664; in assay [4] it was 2.2; in assay [5], 0.233; in assay [6], 5.33. For the same sequence, the PBM binding z-score was determined as 7.54 in [7], 7.16 in [8], 6.14 in [9] and 7.59 in [10].

CCTGCTAGGGCATGGTCAGCTAATCTACAGTATG: the PBM binding z-score in [1] is -0.287; in assay [2], -0.381; in assay [3] it was -0.466; in assay [4], -0.695; in [5], -1.06; in assay [6], -0.338. Besides, the PBM binding z-score was 0.0735 in assay [7], -0.381 in assay [8], -0.463 in assay [9] and -0.375 in assay [10].

With CCTACAGGGCCATCAGGTCATTGATATCAACGTT, the PBM binding z-score in assay [1] is 1.88; in assay [2] it was 1.31; in assay [3], 0.875; in [4], 1.51; in [5], -0.272; in assay [6] it was 2. Also, the PBM binding z-score in [7] amounted to 0.835; in assay [8], 1.04; in assay [9], 0.253; in assay [10] it was 0.77.

Regarding ACAGACAGGTGCTGAAGGTAACTCAGGCTATCAT, the PBM binding z-score in assay [1] is -0.388; in [2], -0.633; in assay [3] it was -0.46; in assay [4] it was -0.677; in [5] it was -0.731; in assay [6], -0.462. Further, the PBM binding z-score is 0.398 in [7], -0.189 in assay [8], -0.203 in assay [9] and -0.342 in assay [10].

As to CGCACGAGGGCATGAGTTGATAGCAAATGCCGAT, the PBM binding z-score is 0.564 in assay [1]; 0.295 in [2]; -0.626 in assay [3]; 0.0671 in assay [4]; -0.764 in assay [5]; 1.1 in assay [6]. Also, the PBM binding z-score in [7] was 0.947; in [8], 0.583; in assay [9] it was -0.123; in assay [10], 0.22.

With CGAAATAGGTCATCCAGGACAGTGAATACATTGA, the PBM binding z-score in assay [1] came out at 5.99; in assay [2], 4.69; in assay [3], 1.25; in assay [4] it was 3.8; in [5] it was 0.842; in assay [6], 5.87. The PBM binding z-score in assay [7] was 7.32; in [8], 6.78; in [9], 4.39; in assay [10] it was 6.21.
